Hits are enriched below; roughly 3.5% of the tested compounds scored in any of these assays.
GPR151 ag = activates the human receptor GPR151; PathHunter beta-arrestin GPR151 cells, luminescence; activation, % at 11.2 µM; AID 1508602; Q8TDV0; hit rate 1% among 650,000; in the data active means activation above about 4.9%
Target sequence (Q8TDV0 whole entry, looked up): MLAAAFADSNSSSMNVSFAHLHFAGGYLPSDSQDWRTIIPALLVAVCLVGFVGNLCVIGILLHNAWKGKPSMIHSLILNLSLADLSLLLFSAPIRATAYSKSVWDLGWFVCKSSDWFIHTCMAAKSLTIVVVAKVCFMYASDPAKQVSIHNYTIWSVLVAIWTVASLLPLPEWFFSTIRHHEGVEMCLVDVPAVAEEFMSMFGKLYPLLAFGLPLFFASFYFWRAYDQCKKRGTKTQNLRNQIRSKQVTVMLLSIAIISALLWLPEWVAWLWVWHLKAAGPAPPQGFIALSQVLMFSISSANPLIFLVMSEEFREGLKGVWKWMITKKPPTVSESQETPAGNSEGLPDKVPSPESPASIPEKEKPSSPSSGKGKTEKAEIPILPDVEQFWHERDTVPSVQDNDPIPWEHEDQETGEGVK
FBW7 act = activators of human E3 ligase FBW7 | hit rate 0.13% among 650,000 | normalized activity (activation), % at 26.1 µM | AlphaScreen FBW7–phospho-cyclin E peptide binding, activator screen | Q969H0; in the data active means normalized activity above about 1.9%;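 further: purified mutant Fbw7 with reduced substrate affinity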
MITF inh = blocks human microphthalmia-associated transcription factor. hit rate 0.91% among 650,000. AID 1259374. AlphaScreen MITF homodimerization, bead proximity signal. O75030. inhibition, % at 2.6 µM; in the data active means inhibition above about 50%
TEAD-YAP block = TEAD-YAP interaction inhibition; inhibition, % at 9.12 µM; HEK-TIYL cells, TEAD-Gal4/YAP UAS-luciferase luminescence; hit rate 1.4% among 640,000; in the data active means inhibition above about 32%
Each line names hits and unclear results; the compound was inactive in the other large screens.

CCCNC(=O)CCc1c(C)nc2c(c(C)nn2C)c1C	none
COC(=O)/C(N=Nc1ccc(-c2ccccc2)cc1)=C(/O)CCl	TEAD-YAP block 61
COc1cc(NC(=O)c2csc(N3CCN(Cc4ccc5c(c4)OCO5)CC3)n2)cc(OC)c1OC	TEAD-YAP block 41.4
CCCS(=O)(=O)c1ncc(Cl)c(C(=O)Nc2ccccc2OC)n1	none
CCOC(=O)C1=C(N)Oc2cc(C)n(CCOC)c(=O)c2C1c1ccccc1Cl (configuration not stated)	none
O=C(CNc1ccncc1)c1c[nH]c2ccccc12	TEAD-YAP block 82.9
Oc1c(Cl)cc(CN2CCOCC2)c2cccnc12	MITF inh 100.5, TEAD-YAP block 85.5
COc1cc(Nc2cc(Nc3nccc4ccccc34)ncn2)cc(OC)c1OC	TEAD-YAP block 49
COc1cc(Nc2cc(Nc3cccc(N(C)C)c3)ncn2)cc(OC)c1OC	TEAD-YAP block 40
CCOc1ccc2c(c1)/C(=c1/sc3n(c1=O)CN(c1ccc(F)cc1)CN=3)C(=O)N2	none
Cc1ccc(N2C(=O)/C(=C/c3ccc(OC(C)C(=O)O)cc3)C(=O)NC2=S)cc1 (configuration not stated)	none
COc1cccc2sc(Nc3nnc(-c4ccccc4Cl)o3)nc12	TEAD-YAP block 46
CC(C)(C)c1cc(C(=O)N/N=C/c2cc(Cl)ccc2O)n[nH]1	TEAD-YAP block 76
O=C(Nc1ccc2ccccc2c1)c1ccc(C2CCCCC2)cc1	TEAD-YAP block 33.6
O=C(Nc1cccc(O)c1)c1cc(-c2cccs2)on1	TEAD-YAP block 77
O=C(NCc1ccccn1)c1cc(S(=O)(=O)N2CCc3ccccc32)ccc1F	none
Cc1ccc(C2=N/C(=C\c3ccccc3OC(=O)c3ccc(Cl)cc3)C(=O)O2)cc1	TEAD-YAP block 45
Cc1ccc(-n2c(SCC(=O)NCc3ccccc3)nc3n[nH]c(C)c3c2=N)cc1C	TEAD-YAP block 41
Nc1nccc(-c2ccc3nc(C4COc5ccc(C(=O)NCCc6ccccn6)cc5C4)[nH]c3c2)n1 (configuration not stated)	FBW7 act 9.0
O=C(CCl)N(CC1=CCSC1)c1ccccc1	TEAD-YAP block 47
Nc1ccc(-c2cnc3c(N4CCN(C(=O)c5ccco5)CC4)nccn23)cc1	none
Cc1oc2c(c1C(=O)N1CCN(C)CC1)C(=O)c1ccccc1C2=O	TEAD-YAP block 48
COc1ccc(C(=O)N/N=C\c2ccc(Br)cc2)cc1OC	TEAD-YAP block 40
COC(=O)c1ccccc1NC(=O)CN(c1ccc(Cl)c(Cl)c1)S(C)(=O)=O	none
CC(=O)N1CCc2cc(C(=O)CN3CCN(c4ccc(Cl)cc4)CC3)ccc21	TEAD-YAP block 44
c1ccc(Nc2cc(-c3ccnc(Nc4ccccc4)c3)ccn2)cc1	TEAD-YAP block 38
CC(=O)N/N=C/c1c(C)[nH]n(-c2ccccc2)c1=O	none
Cc1ccc2nc(-c3ccccc3)c(-c3ccccc3)nc2c1	none
O=C(Nc1ccc(-c2cccc(F)c2)cc1)C1CCCN(C(=O)c2cscn2)C1 (configuration not stated)	none
c1csc(-c2cn3ccc4ccccc4c3n2)c1	FBW7 act 2.5
c1ccc(-n2cnc3c(NCc4nc5ccccc5[nH]4)nc(N4CCC(N5CCOCC5)CC4)nc32)cc1	TEAD-YAP block 44
CN(CCc1ccccn1)C(=O)CCC1CCCN(Cc2nc3ccccc3s2)C1 (configuration not stated)	none
Cc1cccc2c(=O)oc(/C=C/c3ccc([N+](=O)[O-])cc3)nc12	none
CC1CCCN(c2ccc(C(=O)NC3CC3)cc2[N+](=O)[O-])C1 (configuration not stated)	none
COc1cc(C(=O)Nc2ncc(Cc3cccc(Cl)c3)s2)cc(OC)c1OC	TEAD-YAP block 54.5
Cc1ccc2oc(-c3ccc(NC(=O)C(F)(F)F)cc3)nc2c1	TEAD-YAP block 71
Cc1nc2c(c(=O)[nH]1)CN(C(=O)C1(c3ccc(Cl)cc3)CCC1)CC2	none
CCN(CC)CCOCCOc1cccc2ccccc12	none
COCCCNc1ncnc2scc(-c3ccccc3)c12	TEAD-YAP block 59
Nc1c(C(=O)Nc2ccccc2)sc2nc3c(cc12)C(=O)CCC3	TEAD-YAP block 32
COc1cccc(-c2cnc3c(NCc4cc(OC)c(OC)c(OC)c4)nccn23)c1	none
COc1ccc(/C=N/NC(=O)C2CC(=O)N(c3ccc(Br)cc3)C2)cc1 (configuration not stated)	none
CC(=O)Nc1cccc(Nc2nc3ccccc3n3nnnc23)c1	none
O=C(O)c1cc(-c2ccc3c(c2)OCO3)nc2cc3c(cc12)OCCO3	TEAD-YAP block 32
COc1cccc(Cn2c(=O)n(CCCCC(=O)NCc3ccco3)c(=O)c3ccccc32)c1	TEAD-YAP block 48
Cc1ccccc1-n1ncc2c(NCc3ccc(F)cc3)ncnc21	none
COc1cc(Nc2nc(Nc3ccc(NC(C)=O)cc3)c3ncn(C4CCCCC4)c3n2)cc(OC)c1OC	none
Cc1ccc(N2CC(NC(=O)Nc3nccs3)CC2=O)cc1 (configuration not stated)	none
COC(=O)c1cccc(-n2c(C)cc(/C=C(\C#N)C(=O)Nc3ccccc3)c2C)c1	TEAD-YAP block 39
Cn1nc(CC(=O)NCC2COc3ccccc3O2)c2ccccc2c1=O (configuration not stated)	TEAD-YAP block 36.0
O=C(COc1ccc(Cl)cc1)Nc1ccc(NC(=O)c2ccco2)cc1	none
Cc1sc(NC(=O)c2ccc3c(c2)OCO3)c(C(N)=O)c1-c1ccccc1	TEAD-YAP block 90
CCOC(=O)C1=C(C)NC2=C(C(=O)CCC2)C1c1ccc(OC(F)F)cc1 (configuration not stated)	none
CCCNC(=O)c1cc(N2CCN(Cc3ccc4c(c3)OCO4)CC2)nc2ccccc12	none
N#Cc1ccc(/C=N/NC(=O)c2cc(O)cc(O)c2)cc1	TEAD-YAP block 33
CN1/C(=C/c2cc[n+](C)cc2)Sc2ccccc21	none
O=C(Nc1ccc2scnc2c1)c1ccc2ccccc2c1	TEAD-YAP block 66.0
O=C1CC(N2CCN(Cc3ccc(Cl)cc3)CC2)C(=O)N1c1ccc(I)cc1 (configuration not stated)	none
COC(=O)c1cc(NC(=O)C23CCC(C)(C(=O)C2=O)C3(C)C)cc(C(=O)OC)c1 (configuration not stated)	MITF inh 59
O=C(COC(=O)c1ccc([N+](=O)[O-])o1)Nc1cccc(C(F)(F)F)c1	none
O=C(CN1CCN(Cc2ccccc2Cl)CC1)N/N=C\c1c(O)ccc2ccccc12	TEAD-YAP block 74
Cc1nc2ccc(NC(=O)NC3CCCCC3)cc2nc1C	none
CN(Cc1ccccc1)C(=O)COc1ccc2ccccc2c1	none
COc1ccc(CNc2nc(C)c(-c3ccn(CCO)n3)s2)c(OC)c1OC	none
Nc1cc[n+](CC(=O)c2ccc3c(c2)OCCO3)cc1	TEAD-YAP block 49
Cc1c(CCNS(=O)(=O)c2ccc(F)cc2)sc2nc(-c3ccc(F)cc3)nn12	TEAD-YAP block 37.3
CCN1/C(=C/c2scc(-c3ccccc3)[n+]2C)C=Cc2cc(C)ccc21	TEAD-YAP block 80
C(=C\c1nn2c(-c3ccccc3)nnc2s1)/c1ccccc1	none
Cc1ccc(C=Nc2ccccc2C(N)=O)s1	TEAD-YAP block 35.9
CN(C)c1ccc(C(=NO)c2ccc(N(C)C)cc2)cc1	none
CC(C)n1c(Nc2nccc3ccccc23)nc2c(N)ncnc21	none
CCCC(=O)NC(c1ccc(Cl)cc1Cl)c1ccc2cccnc2c1O (configuration not stated)	TEAD-YAP block 63
CC1=C(C(=O)NC2CCCC2)C2(CCCCCC2)OC1=O	none
CCOc1ccccc1C(=O)Nc1cc(C)nn1-c1nc2ccccc2[nH]1	TEAD-YAP block 54
Cc1nnc(N/N=C/c2cc(Cl)ccc2O)[nH]c1=O	MITF inh 127.2, TEAD-YAP block 91.6
CN1CCN(CCOc2cccc([N+](=O)[O-])c2)CC1	none
COC(=O)c1ccc2nc(C)cc(Nc3ccc(C(=O)O)cc3)c2c1	none
CCOc1ccc(Br)cc1/C=C1\SC(=S)N(CCOC)C1=O	none
N#CSCCCOc1ccc2ccccc2c1	TEAD-YAP block 47
